# Giardia FBPA inh – qHTS Assay for Inhibitors of Fructose-1,6-bisphosphate Aldolase from Giardia Lamblia | purified Giardia FBPA | Potency, µM (series often up to 59.6 µM), actives largely listed as inhibitors | actives 0.71% (n = 290,000); also: nearly all actives have a fitted effect of over 55% in size
# Target sequence (A8B2U2 whole entry, looked up): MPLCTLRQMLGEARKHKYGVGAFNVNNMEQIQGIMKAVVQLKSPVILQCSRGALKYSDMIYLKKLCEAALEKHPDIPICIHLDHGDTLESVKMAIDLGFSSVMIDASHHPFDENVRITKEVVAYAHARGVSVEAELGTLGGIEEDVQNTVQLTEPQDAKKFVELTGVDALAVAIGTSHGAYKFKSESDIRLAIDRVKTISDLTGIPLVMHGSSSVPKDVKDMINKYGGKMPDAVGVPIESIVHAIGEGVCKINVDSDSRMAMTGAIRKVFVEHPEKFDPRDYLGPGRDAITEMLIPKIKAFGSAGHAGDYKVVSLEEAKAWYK
#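 40 nM FBPA preincubated 10 min at RT with compound (up to 57.5 uM final), then substrate plus GAPDH/TPI/NAD/arsenate coupling and diaphorase/resazurin added. Fluorescence read after 20 min at RT, 525/598 nm.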
# HCMV antiviral – qHTS Assay for inhibitors of the human cytomegalovirus (HCMV); actives 4.5% (n = 410,000); AID 1259415, 2018; activity change, negative = inhibition, % at 57.5 µM; HFF cells, HCMV-luciferase reporter, 72 h; stronger effect = lower value; in the data active = activity change below about -60%; inconclusive = no clear call, values can overlap the other calls; inactive = above about -39%
#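 Cell-based, HFFs, 1000 cells/well, 16 h 37C; cpds in DMSO + HCMV-luc, MOI 1 PFU/cell; 72 h 37C; OneGlo luminescence after 5 min RT; norm. to buffer vs Salinomycin 10uM.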
# HCV inh – qHTS Assay for Inhibitors of Hepatitis C Virus (HCV). Huh7.5.1 HCVcc-Cre infection, luciferase reporter, 44 h. Potency, µM (top dose mostly 41.8 µM), usual class: inhibitors. actives 3.4% (n = 340,000)
#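 Luciferase read-out (15 sec integration) after a 15 min room-temperature substrate step quantifies HCVcc-Cre infection. Cells, 1,000 per well, had compound added 4 h post-plating, then virus at ~0.5 moi, and were cultured 44 h.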
# Vaccinia mCherry – qHTS for Stage-Specific Inhibitors of Vaccinia Orthopoxvirus: mCherry Reporter Primary qHTS | Vaccinia virus mCherry reporter infection, fluorescence | Potency, µM (top dose mostly 36.5 µM), hits mostly inhibitors | actives 0.63% (n = 310,000); calls by dose curve; tested in A549 cells; also: nearly all actives have a fitted effect of over 35% in size
# VACV Venus inh – qHTS for Stage-Specific Inhibitors of Vaccinia Orthopoxvirus: Venus Reporter Primary qHTS | Vaccinia virus Venus reporter expression, fluorescence | Potency, µM (doses to about 36.5 µM), hits mostly inhibitors | actives 0.46% (n = 330,000); calls by dose curve; tested in A549 cells; also: nearly all actives have a fitted effect of over 30% in size
# FMDV antiviral – High Throughput Screening for Foot and Mouth Disease Virus Antivirals; FMDV antiviral cell-based qHTS; Potency, µM (highest dose often 57.9 µM), actives largely listed as inhibitors; actives 1.2% (n = 410,000); calls by dose curve; tested in HEK293T cells; also: read-out not given here; nearly all actives have a fitted effect of over 45% in size
# Hits are given with their value; - = inactive; ? = inconclusive; . = no result shown; [ ] = remark or other dose. Only some compounds are listed: those with a hit (about 7.5% of all), similar ones and a draw of the others. Unless noted, calls follow the shape of the dose curve; as a rule, active = well fitted curve in the direction sought with a large enough effect; inconclusive = small, poorly fitted or top-dose-only effect, or another doubt; inactive = no such curve, though single readings can be large; an effect the other way counts as inactive or inconclusive.
SMILES,Giardia FBPA inh,HCMV antiviral,HCV inh,Vaccinia mCherry,VACV Venus inh,FMDV antiviral
Cc1cc(=O)[nH]c(N2CCOCC2)n1,-,-,-,-,-,-
Cc1ccnc(Nc2nc(-c3sc(C)nc3C)cs2)c1,.,-107,8.9µM,3.5µM,?,-
O=C(C1CCCCC1)N1CCN(c2nc(-c3ccc(F)cc3)cs2)CC1,-,-60,?,-,-,?
O=C1NC(Cc2ccc(O)cc2)c2nc3cc(F)c(F)cc3c(=O)n2-c2cc3ccccc3cc21 (centres undefined),.,-,.,-,?,?
O=C(NC12CC3CC(CC(C3)C1)C2)N1CCN(c2nc(-c3ccccc3)cs2)CC1,.,-,-,-[1.46 µM],?,25µM
NS(=O)(=O)c1ccc(CCNC(=O)c2ccc3c(c2)N(Cc2ccccc2)CCS3)cc1,.,-64,-,-,-,-
O=[N+]([O-])c1cc(-c2nnc(Nc3ccccc3)c3ccccc23)ccc1N1CCOCC1,-,-74,13µM,?,?,-
CN(Cc1ccc(Cl)cc1Cl)C(=O)c1cc(=O)c2ccccc2o1,-,-63.0,-,-,-,-
COc1ccc(CCNC(=O)CN2CCN(c3cccc(Cl)c3)CC2)cc1OC,-,-,10µM,.,.,-
Nc1cc(C(=O)O)ccc1N1CCCCCC1,-,-,5.6µM,-,-,.
C=C1CCC(=O)C(C)CCC2C1CC2(C)C (centres undefined),-,.,.,-,-,-
COC(=O)NC(c1ccc(F)cc1)C(C(C)=O)C(=O)OC (centres undefined),-[12.9 µM],.,.,.,.,.
COC(=O)CNC(=O)c1ccc(C)s1,-,-101.8,-,-,-,-
COc1ccc(CN2C(=O)C(C)N(C(=O)c3c(F)cccc3F)c3ccccc32)cc1 (centres undefined),-,?,?,.,.,35µM
COc1ccccc1NC(=O)N1CCN(c2nnc(C)c3c(C)n(-c4ccc(Cl)cc4)nc23)CC1,.,-,.,?,?,?
COc1cc(/C=C2\SC(=S)N(CCC(=O)Nc3ccccc3O)C2=O)cc(OC)c1OC,-,-68.9,?,.,.,?
O=C(NCc1ccccc1F)C1CCN(c2nn3cc(-c4ccc(F)cc4)nc3s2)CC1,.,-,.,-,-,-
CCCCN(C(=O)c1cc(-c2ccco2)nc2ccccc12)c1c(N)n(CCC)c(=O)[nH]c1=O,.,-,-,.,.,-
CNc1snc(C)c1C(=O)OC(C)C(=O)c1ccc(F)cc1 (centres undefined),.,-78.7,11.2µM,.,.,?
COc1ccc(-c2c(-c3ccc(O)cc3O)n[nH]c2C(F)(F)F)cc1,-,-,?,-[7.34 µM],-[7.34 µM],-
COc1ccc(-c2csc(N3CCC(C(N)=O)(N4CCCCC4)CC3)n2)cc1,-,-81,?,?,-,.
N#Cc1c(C(F)(F)F)cc(-c2ccccc2)nc1SCCN1CCOCC1,-,-,7.94µM,-,-,.
O=C(CCn1c(=S)oc2ccccc21)Nc1ccc(F)cc1,-,-,-,.,.,-
CNc1snc(C)c1C(=O)OCC(=O)c1ccc(Cl)cc1,.,-,?,.,.,?
O=C(NC(=S)Nc1ccc([N+](=O)[O-])cc1)c1ccco1,.,-,.,-,-,-
SMILES,Giardia FBPA inh,HCMV antiviral,HCV inh,Vaccinia mCherry,VACV Venus inh,FMDV antiviral
Cc1ccc(CN2C(=O)C(=O)c3cc(Br)cc(C)c32)cc1,.,-103,.,-,-,?
COC(=O)CNC(=O)COC(=O)c1ccc(OC)c([N+](=O)[O-])c1,-,-,-,-,-,-
CC(C)c1ccc(CC(=O)N2CCC2(C)C(=O)Nc2cccc(C#N)c2)cc1 (centres undefined),.,-,.,-,-,-
CCn1cc(C(=O)NCCCO)c(=O)c2cc(F)c(N3CCN(C)CC3)cc21,-,-,-,.,.,-
O=C(NCC(=O)N1CCN(S(=O)(=O)c2ccc3c(c2)OCCO3)CC1)c1ccccc1Cl,.,-,-,-,-,-
Cc1c2cnn(CC(=O)NC(C)C)c(=O)c2c(C)n1Cc1ccccc1Cl,.,-,.,-,-,-

# High-throughput results: PubChem BioAssay, National Center for Advancing Translational Sciences (NCATS)
